# In PubChem BioAssay AID1347150 (National Center for Advancing Translational Sciences (NCATS), 2019):
# Inconclusive results are not listed. Unmarked numbers belong to inactive results. Active and inactive are the calls of the source. The call rests on the fitted dose curve; in most records, active means well fitted curve in the direction sought with a large enough effect; inconclusive means small, poorly fitted or top-dose-only effect, or another doubt; inactive means no such curve, though single readings can be large or run the other way. Numbered stars: 1 amine (or outer) side, 2 acyl side, 3 side chain; on linkers, the order of the positions; unused ones are H or OH. Bridge positions count the residues as written; N and C are the ends. Square brackets hold non-standard residues; d marks the D form. Peptide text beside a SMILES is read from it. I, II: the chains in the order shown. ξ: configuration not given here. Actinocin(9to1) = Cc1c2oc3c(C)ccc(C(=O)[*:1])c3nc-2c(C(=O)[*:2])c(N)c1=O; aThr = C[C@H](O)[C@H](N)C(=O)O; NMeV = CN[C@H](C(=O)O)C(C)C; ξNMeV = CNC(C(=O)O)C(C)C; ξV = CC(C)C(N)C(=O)O; Sar = CNCC(=O)O
# Test system: Zika virus NS2B-NS3 protease (linked)
# Experiment: Optimization screen NINDS AMC qHTS for Zika virus inhibitors: Linked NS2B-NS3 protease assay
# Conditions: recombinant linked NS2B-NS3 protease, AMC fluorogenic substrate; series mostly up to 52.5 µM; activity change, negative = inhibition: at the top concentration
# Source text: Avindra Nath, Ph.D., National Institute of Neurological Disorders and Stroke (NINDS), Bethesda, MD
# Radhakrishnan Padmanabhan, Ph.D., Georgetown University (GU), Washington D.C.
# Zika Virus causes congenital defects, including microcephaly and is associated with Guillain-Barre syndrome, eningoencephalitis and myelitis in infected adult. […] Using a target-based approach, we hope to establish a screening paradigm to uncover novel, cell-active NS2B-NS3 protease (Zika Virus) specific inhibitors from NCATS' collection of small molecules using qHTS.
# Four assay panel was created to identify potential Zika Virus inhibitors. Namely, (1) GU unlinked NS2B-NS3 AMC tagged protease qHTS, (2) GU unlinked NS2B-NS3 Rhodamine tagged protease qHTS, (3) NINDS linked NS2B-NS3 AMC tagged protease qHTS, (4) NINDS linked NS2B-NS3 Rhodamine tagged protease qHTS. Active compounds were re-acquired and re-screened to confirm inhibition. Inhibitors were further screened against various confirmatory and counterscreens in dose response format.
# Early Translation Branch (ETB)
# National Center for Advancing Translational Sciences (NCATS), Rockville, MD
# National Institute of Health (NIH), Bethesda, Maryland
# For the linked assay, Nath lab (NINDS) provided the purified linked NS2B-NS3 protease which is consists of hydrophilic domain of NS2B linked to the NS3 protease domain by a flexible (-GGGGSGGGG-) linker. Control compound aprotinin is obtained from Thermo Scientific (#78432; Waltham, Massachusetts). NS2B-NS3 AMC substrate (Bz-Nle-Lys-Arg-Arg-AMC; Nle-KRR-AMC) purchased from Bachem (#I-1995; Torrance, CA). Ac-VKTGKR-AMC purchased from Genscript or Bachem, Ac-FAAGKR-AMC purchased from Genscript, Ac-GLVKRR-AMC purchased from Genscript, Ac-LKKR-AMC purchased from Genscript.
# NINDS AMC linked NS2B-NS3 protease qHTS protocol:
# Briefly, 3 microL of Zika virus linked NS2B-NS3 protease (1 nM for linked final concentration), in assay buffer (10 mM Tris-HCl pH 8.0 with 0.01% Tween 20) was dispensed into a 1,536-well solid-bottom black plate (Greiner Bio One, Monroe, NC). Twenty-three nL of compounds (final concentration range 7.28 nM to 114 microM) or control Aprotinin (final concentration range 3.47 nM to 114 microM) were transferred via Wako Pin-tool (Wako Automation, Richmond, VA). Samples were incubated (room temperature, protected from light) for 15 minutes followed by a 1 microL AMC substrate addition of (final concentration of 10 microM; Km = 18.3 µM). Plates were then read immediately on a ViewLux High-throughput CCD imager (PerkinElmer, Waltham, MA) equipped with standard UV fluorescence optics (340(30) nm excitation, 450(20) nm emission) then incubated (room temperature, protected from light) for 15 minutes (~20% conversion). The change in fluorescence intensity over the 15-minute reaction period was normalized against no-inhibitor and no-enzyme controls and the resulting percent inhibition data were fitted to a 4-parameter Hill equation. Aprotinin was used as the intraplate control.
Compound,"activity change, negative = inhibition",Potency
CC1O[C@@H](O[C@@H]2C(O)C[C@H](O[C@@H]3C(O)C[C@@H](OC4CC[C@@]5(C)C6CC(O)[C@@]7(C)C(C8=CC(=O)OC8)CC[C@@]7(O)C6CC[C@@H]5C4)OC3C)OC2C)CC(O)[C@H]1O (stereo not given in full),4.73%,
C[C@H](NC(=O)C(=O)Nc1ccccc1C(C)(C)C)C(=O)N[C@@H](CC(=O)O)C(=O)COc1c(F)c(F)cc(F)c1F,3.42%,
Nc1ccn([C@@H]2O[C@H](CO)[C@@H](O)C2(F)F)c(=O)n1,7.77% [at 114 µM],
CO[C@H]1C[C@@H](O[C@@H]2/C(C)=C/C[C@@H]3C[C@@H](C[C@]4(CC[C@H](C)[C@@H](C5CCCCC5)O4)O3)OC(=O)[C@@H]3C=C(C)/C(=N/O)[C@H]4OC/C(=C\C=C\[C@@H]2C)[C@]43O)O[C@@H](C)[C@H]1O,-44.5%,
CC[C@@H](C)[C@H]1O[C@]2(CC[C@H]1C)C[C@@H]1C[C@@H](CC=C(C)[C@@H](O[C@H]3C[C@H](OC)[C@@H](O[C@H]4C[C@H](OC)[C@@H](O)[C@H](C)O4)[C@H](C)O3)[C@@H](C)C=CC=C3CO[C@@H]4[C@H](O)C(C)=C[C@@H](C(=O)O1)[C@]34O)O2,1.01%,
CC(C)N=c1cc2n(-c3ccc(Cl)cc3)c3ccccc3nc-2cc1Nc1ccc(Cl)cc1,-7.44%,
COc1c2occc2cc2ccc(=O)oc12,,inactive
C[S+](CC[C@H](N)C(=O)O)C[C@H]1O[C@@H](n2cnc3c(N)ncnc32)[C@H](O)[C@H]1O (stereo not given in full),-24.3%,
COC(=O)Nc1nc2ccc(C(=O)c3ccccc3)cc2[nH]1,7.48%,
O[C@@H](c1cc(C(F)(F)F)nc2c(C(F)(F)F)cccc12)[C@H]1CCCCN1,11.7%,
OC(c1cc(C(F)(F)F)nc2c(C(F)(F)F)cccc12)C1CCCCN1 (stereo not given),9.63%,
O=C1c2c(O)ccc([N+](=O)[O-])c2C(=O)c2c([N+](=O)[O-])ccc(O)c21,,44.1 µM (active)
O=C1c2cccc3c2[C@@H](CCC3)CN1[C@@H]1CN2CCC1CC2,-3.68%,
"Cc1c2oc3c(C)ccc(C(=O)N[C@@H]4C(=O)N[C@H](C(C)C)C(=O)N5CCC[C@H]5C(=O)N(C)CC(=O)N(C)[C@@H](C(C)C)C(=O)O[C@@H]4C)c3nc-2c(C(=O)N[C@@H]2C(=O)N[C@H](C(C)C)C(=O)N3CCC[C@H]3C(=O)N(C)CC(=O)N(C)[C@@H](C(C)C)C(=O)O[C@@H]2C)c(N)c1=O (I: T[dV]P[Sar][NMeV] / II: T[dV]P[Sar][NMeV]; ester I:1-I:C, II:1-II:C; linker I:N-II:N via Actinocin(9to1))",,inactive
Cc1ccccc1CNc1ncnc2c1ncn2C1OC(CO)C(O)C1O (stereo not given),-8.32%,
CC1OC(OC2C(O)CC(OC3C(O)CC(OC4CCC5(C)C(CCC6C5CC(O)C5(C)C(C7=CC(=O)OC7)CCC65O)C4)OC3C)OC2C)CC(O)C1O (stereo not given),4.68% [at 114 µM],
"Cc1c2oc3c(C)ccc(C(=O)N[C@@H]4C(=O)N[C@@H](C(C)C)C(=O)N5CCC[C@@H]5C(=O)N(C)CC(=O)N(C)[C@@H](C(C)C)C(=O)O[C@H]4C)c3nc-2c(C(=O)N[C@@H]2C(=O)N[C@@H](C(C)C)C(=O)N3CCC[C@@H]3C(=O)N(C)CC(=O)N(C)[C@@H](C(C)C)C(=O)O[C@H]2C)c(N)c1=O (I: [aThr]V[dP][Sar][NMeV] / II: [aThr]V[dP][Sar][NMeV]; ester I:1-I:C, II:1-II:C; linker I:N-II:N via Actinocin(9to1))",-35.3%,
O=C(Nc1ccc([N+](=O)[O-])cc1Cl)c1cc(Cl)ccc1O,-11.4%,
NC(=O)C(=O)O,11.6%,
CO[C@H]1C[C@H](O[C@@H]2/C(C)=C/C[C@@H]3C[C@@H](C[C@]4(CC[C@H](C)[C@@H](C5CCCCC5)O4)O3)OC(=O)[C@@H]3C=C(C)/C(=N/O)[C@H]4OC/C(=C\C=C\[C@@H]2C)[C@]43O)O[C@@H](C)[C@@H]1O,-35.6%,

Compound,"activity change, negative = inhibition",Potency
Cc1nc(Nc2ncc(C(=O)Nc3c(C)cccc3Cl)s2)cc(N2CCN(CCO)CC2)n1,,355 µM (active)
CC=CCC(C)C(O)C1C(=O)NC(CC)C(=O)N(C)CC(=O)N(C)C(CC(C)C)C(=O)NC(C(C)C)C(=O)N(C)C(CC(C)C)C(=O)NC(C)C(=O)NC(C)C(=O)N(C)C(CC(C)C)C(=O)N(C)C(CC(C)C)C(=O)N(C)C(C(C)C)C(=O)N1C (stereo not given),7.12%,
O=c1cc(-c2ccccc2)oc2cc(O)c(O)c(O)c12,-18.3%,
C[C@H]1O[C@@H](O[C@H]2[C@@H](O)C[C@H](O[C@H]3[C@@H](O)C[C@H](O[C@H]4CC[C@@]5(C)[C@H](CC[C@@H]6[C@@H]5C[C@@H](O)[C@]5(C)[C@@H](C7=CC(=O)OC7)CC[C@]65O)C4)O[C@@H]3C)O[C@@H]2C)C[C@H](O)[C@@H]1O,6.73% [at 114 µM],
"Cc1c2oc3c(C)ccc(C(=O)N[C@@H]4C(=O)NC(C(C)C)C(=O)N5CCC[C@H]5C(=O)N(C)CC(=O)N(C)C(C(C)C)C(=O)O[C@@H]4C)c3nc-2c(C(=O)N[C@@H]2C(=O)NC(C(C)C)C(=O)N3CCC[C@H]3C(=O)N(C)CC(=O)N(C)C(C(C)C)C(=O)O[C@@H]2C)c(N)c1=O (stereo not given in full) (I: T[ξV]P[Sar][ξNMeV] / II: T[ξV]P[Sar][ξNMeV]; ester I:1-I:C, II:1-II:C; linker I:N-II:N via Actinocin(9to1))",-2.5%,
CCC(CC)(NC(=O)C(C)C)C(=O)N[C@@H](CCCN=C(N)N)C(=O)NC1(C(=O)NC(c2ccc(F)cc2)c2ccc(F)cc2)CCCC1,14.4%,
CCOc1ccc(C2C(=O)N(C3CCCCCC3)CC(=O)N2CCc2ccc(Cl)cc2)cc1OC (stereo not given),2.88%,
S=c1nc[nH]c2nc[nH]c12,,inactive
CN1CCN(C(=O)CCN2C(=O)/C(=C\c3ccccc3F)SC2=S)CC1,9.29% [at 114 µM],
N[C@H](C(=O)O)c1ccc(O)cc1,-13.9%,
CC(C)C[C@H](NC(=O)[C@H](Cc1ccccc1)NC(=O)c1cnccn1)B(O)O,7.56%,
Cn1cnc([N+](=O)[O-])c1Sc1ncnc2nc[nH]c12,,inactive
CC(=O)Nc1ccc([C@H](C)C(=O)Nc2ncc(C(C)C)s2)cc1,7.38%,
CCOc1ccc(C2C(=O)N(C3CCCCC3)CC(=O)N2Cc2ccc(F)cc2)cc1OC (stereo not given),4.99%,
COc1c(C)c2c(c(O)c1C/C=C(\C)CCC(=O)O)C(=O)OC2,-3.86%,
CCCCC(CC)CN=C(N)NC(N)=NCCCCCCN=C(N)NC(N)=NCC(CC)CCCC (stereo not given),,19.2 µM (active)
Nc1ncnc2c1ncn2[C@@H]1O[C@H](CSCC[C@H](N)C(=O)O)[C@@H](O)[C@H]1O,-22.3%,
CCCCOc1ccc(C2C(=O)N(C3CCCCC3)CC(=O)N2C2CCCCC2)cc1 (stereo not given),-23.4%,
C[C@H]1O[C@@H](O[C@H]2CC[C@@]3(C)[C@H](CC[C@@H]4[C@@H]3C[C@@H](O)[C@]3(C)[C@@H](C5=CC(=O)OC5)CC[C@]43O)C2)C[C@H](O)[C@@H]1O[C@H]1C[C@H](O)[C@H](O[C@H]2C[C@H](O)[C@H](O[C@@H]3O[C@H](CO)[C@@H](O)[C@H](O)[C@H]3O)[C@@H](C)O2)[C@@H](C)O1,-19.2%,
Nc1ncnc2c1ncn2[C@@H]1O[C@H](C[C@@H](N)CC[C@H](N)C(=O)O)[C@@H](O)[C@H]1O,-6.57%,
